Broadly, the AC50 is the concentration at which the activity in the assay is half-maximal.

Active and inactive are the calls of the source. The calls were made as follows: active = hit-call score of the fitted dose curve at least 0.9, where 1 is the maximum; inactive = score below 0.9.

This note sets out measurements from PubChem BioAssay (EPA / NIEHS).

Assay [1] is described as follows: ATG_CMV_CIS: Attagene CIS-FACTORIAL HepG2 Assay for human CMV (Internal Marker) (AID 2282928).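 Also: endpoint acts as a background internal control marker rather than a target.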 The conditions noted are these: HepG2 CMV promoter reporter, transcription factor profiling; actives raise or lower the signal. In short, it runs like this:
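Endogenous transcription factor activity read in HepG2 via transfected cis-promoter reporter units. After 24 h dosing, reporter mRNA measured by RT-PCR/capillary electrophoresis; gain or loss of signal fit relative to DMSO.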

The nature of assay [2]: ATG_DR4_LXR_CIS: Attagene CIS-FACTORIAL HepG2 Assay for human Liver X Receptor (LXR), DR4 submotif (AID 2282929). The conditions noted are these: HepG2 Attagene DR4 cis-reporter, mRNA transcription; actives raise or lower the signal. In short, it runs like this:
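Transiently transfected HepG2 liver cells; cis-regulated reporters; 24 h dosing. RT-PCR plus CE read-out of reporter mRNA. DMSO baseline, bidirectional curve fitting.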

The nature of assay [3]: ATG_AP_2_CIS: Attagene CIS-FACTORIAL HepG2 Assay for human Activator Protein 2 (AP-2) (AID 2282932). The settings on record: HepG2 AP-2 cis-reporter, Attagene transcription factor profiling; actives raise or lower the signal. In short, it runs like this: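 HepG2 cells were transiently transfected with multiple cis-promoter reporter transcription units and dosed for 24 h. Reporter mRNA was measured by RT-PCR with capillary electrophoresis fluorescence; bidirectional fits relative to DMSO baseline.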

Assay [4] concerns the target Transcription factor E2F1 (Homo sapiens) (UniProt Q01094). The experiment in a line: ATG_E2F_CIS: Attagene CIS-FACTORIAL HepG2 Assay for human E2F Transcription Factor 1 (AID 2282935). The settings on record: HepG2 Attagene cis-reporter, E2F reporter RNA transcripts; actives raise or lower the signal. In short, it runs like this:
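HepG2 cells transiently transfected with multiplexed cis-element reporter units, dosed for 24 h. Reporter mRNA measured by RT-PCR, 6-FAM primer-extension labeling, HpaI digestion and capillary electrophoresis; bidirectional fit versus DMSO baseline.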

Assay [5] is described as follows: ATG_M_61_CIS: Attagene CIS-FACTORIAL HepG2 Assay for M61 Transcription Factor (Internal Marker) (AID 2282937). The conditions noted are these: HepG2 Attagene CIS-FACTORIAL M61 internal marker reporter; actives raise or lower the signal. In short, it runs like this: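 Multiplexed reporter mRNA assay, HepG2 human hepatoma cells, 24 h treatment. Signal: FAM-labelled, HpaI-digested RT-PCR fragments by CE. Fit: bidirectional, baseline DMSO.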

The nature of assay [6]: ATG_EGR_CIS: Attagene CIS-FACTORIAL HepG2 Assay for human Early Growth Response 1 (EGR1) (AID 2282938). The conditions noted are these: HepG2 Attagene CIS-FACTORIAL EGR reporter mRNA; actives raise or lower the signal. In short, it runs like this: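 Multiplexed cis-reporter system in human hepatoma HepG2 cells, transiently transfected. Cells are dosed for 24 h; reporter transcripts are amplified, fluorescently tagged and sized by capillary electrophoresis, with DMSO as negative control.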

A short description of assay [7]: ATG_Ets_CIS: Attagene CIS-FACTORIAL HepG2 Assay for human Erythroblast Transformation Specific (ETS) (AID 2282941). The settings on record: HepG2 ETS cis-reporter transcription, actives raise or lower the signal. In short, it runs like this:
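Steps: transfect HepG2 with multiple reporter units; treat compound 24 h; isolate RNA, DNase-treat, reverse-transcribe; PCR-amplify, label with 6-FAM, digest with HpaI; separate by capillary electrophoresis. Activity fitted both directions versus DMSO.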

Assay [8] deals with Hepatocyte nuclear factor 3-beta (Homo sapiens) (UniProt Q9Y261). Put plainly: ATG_FoxA2_CIS: Attagene CIS-FACTORIAL HepG2 Assay for human Forkhead box A2 (FOXA2) (AID 2282942). The settings on record: HepG2 cis-reporter transcription factor activity, 24 h; actives raise or lower the signal. In short, it runs like this: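 Multiplexed cis-element reporter assay in transiently transfected HepG2. Twenty-four hours post-dosing, RNA was reverse-transcribed, amplified, FAM-labelled, HpaI-digested and separated by CE. Activity gain or loss relative to DMSO.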

Assay [9] in a line: ATG_FoxO_CIS: Attagene CIS-FACTORIAL HepG2 Assay for human Forkhead box O (FoxO) (AID 2282943). The conditions noted are these: HepG2 Attagene cis-reporter, FoxO element, mRNA; actives raise or lower the signal. In short, it runs like this: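 24 h chemical exposure, HepG2 with transient cis-MRTU transfection. RNA extraction, oligo(dT) RT, reporter-specific PCR, primer-extension labelling, HpaI digestion, CE fragment analysis; bidirectional fit, DMSO baseline.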

Assay [10] in a line: ATG_GATA_CIS: Attagene CIS-FACTORIAL HepG2 Assay for human GATA Binding Protein (AID 2282944). The settings on record: HepG2 GATA cis-element reporter, Attagene multiplex mRNA; actives raise or lower the signal. The procedure, abridged:
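Endogenous transcription factor activity was captured through cis-promoter-driven reporters in transfected HepG2 cells. After 24 h exposure, reporter transcripts were quantified by RT-PCR with fluorescent capillary electrophoresis, and responses fitted both directions against DMSO.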

Assay [11] in a line: ATG_ISRE_CIS: Attagene CIS-FACTORIAL HepG2 Assay for human Interferon Regulatory Factor 1 (IRF1) binding to an Interferon-Stimulated Response Element (ISRE) (AID 2282948). The settings on record: HepG2 ISRE cis-reporter (Attagene), mRNA transcription readout; actives raise or lower the signal. The procedure, abridged: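 Transfected HepG2 (multiple reporter transcription units, cis elements) dosed 24 h. RNA → oligo(dT) RT → PCR → 6-FAM primer extension → HpaI → CE. DMSO = negative control/baseline.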

A short description of assay [12]: ATG_M_32_CIS: Attagene CIS-FACTORIAL HepG2 Assay for M32 Transcription Factor (Internal Marker) (AID 2282949).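 Also: background control marker of the multiplexed CIS panel rather than a real target.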 The settings on record: HepG2 Attagene cis-factorial M32 reporter, mRNA; actives raise or lower the signal. The procedure, abridged: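 Internal background marker read-out: RT-PCR/capillary electrophoresis fluorescence of reporter transcripts from transiently transfected HepG2 cells after 24 h chemical exposure. Activity fitted bidirectionally relative to DMSO negative control.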

For assay [13], the target named is Hepatocyte nuclear factor 6 (Homo sapiens) (UniProt Q9UBC0). Put plainly: ATG_HNF6_CIS: Attagene CIS-FACTORIAL HepG2 Assay for human Hepatocyte Nuclear Factor 6 (HNF6) (AID 2282952). The conditions noted are these: HepG2 Attagene cis-factorial HNF6 reporter transcription; actives raise or lower the signal. In short, it runs like this: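 HepG2, transient MRTU transfection (cis promoters); 24 h chemical exposure; total RNA → oligo(dT) RT → PCR → 6-FAM labelling → HpaI cut → CE; bidirectional fit vs DMSO.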

For assay [14], the target named is Heat shock factor protein 1 (Homo sapiens) (UniProt Q00613). Put plainly: ATG_HSE_CIS: Attagene CIS-FACTORIAL HepG2 Assay for human Heat Shock Transcription Factor 1 (HSE) (AID 2282953). The conditions noted are these: HepG2 HSE cis-reporter, Attagene RNA transcription; actives raise or lower the signal. The procedure, abridged:
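Cells were transfected with cis-element-driven reporter constructs, dosed for 24 h, then total RNA was reverse-transcribed and reporter cDNA amplified, FAM-labelled and digested with HpaI. Fragments were resolved by capillary electrophoresis; gain or loss was fitted against DMSO.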

A short description of assay [15]: ATG_MRE_CIS: Attagene CIS-FACTORIAL HepG2 Assay for human Metal Responsive Element (MRE) (AID 2282954). The conditions noted are these: HepG2 MRE cis-reporter transcription, Attagene multiplex; actives raise or lower the signal. In short, it runs like this: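 HepG2 cells transiently transfected with multiple cis-element reporter units measure endogenous MTF1-driven transcription. After 24 h compound exposure, reporter mRNA is quantified by RT-PCR with 6-FAM labelling, HpaI digestion and capillary electrophoresis; bidirectional fits versus DMSO.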

For assay [16], the target named is Paired box protein Pax-6 (Homo sapiens) (UniProt P26367). The experiment in a line: ATG_Pax6_CIS: Attagene CIS-FACTORIAL HepG2 Assay for human Paired Box 6 (PAX6) (AID 2282956). The conditions noted are these: HepG2 CIS-FACTORIAL PAX6 reporter transcription, RNA readout; actives raise or lower the signal. The procedure, abridged:
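Transient MRTU transfection of HepG2 → compound exposure 24 h → TriZol RNA, oligo(dT) RT → PCR, 6-FAM primer extension, HpaI cut → capillary electrophoresis; activity fitted both directions against DMSO.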

Assay [17] is described as follows: ATG_PXRE_CIS: Attagene CIS-FACTORIAL HepG2 Assay for human Pregnane X Receptor Element (PXRE) (AID 2282957). The conditions noted are these: HepG2 Attagene CIS-FACTORIAL PXRE reporter, mRNA; actives raise or lower the signal. In short, it runs like this: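 Transfect HepG2 with MRTUs (cis promoter elements); dose chemical, incubate 24 h; isolate RNA, RT with oligo(dT), PCR, 6-FAM label, HpaI cut, CE. Gain/loss fit vs DMSO.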

Assay [18] in a line: ATG_Sox_CIS: Attagene CIS-FACTORIAL HepG2 Assay for human SRY-box transcription factor (SOX) (AID 2282960). The settings on record: HepG2 Attagene cis-factorial SOX reporter, mRNA; actives raise or lower the signal. The procedure, abridged: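 Fluorescence-labelled cDNA fragments from reporter transcripts, sized by CE, give the signal. Cells: HepG2, transiently transfected with cis-regulated reporter units. Exposure 24 h; DMSO negative control; bidirectional curve fitting.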

Assay [19] can be described thus: ATG_SREBP_CIS: Attagene CIS-FACTORIAL HepG2 Assay for human Sterol Regulatory Element Binding (SREBP) (AID 2282962). The settings on record: HepG2 Attagene cis-factorial SREBP reporter, mRNA; actives raise or lower the signal. The procedure, abridged:
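Transfected HepG2 (cis-regulated reporter library, endogenous TFs) → compound 24 h → total RNA → oligo(dT) RT → reporter-specific PCR → FAM primer extension, HpaI cut → CE fluorescence. Fit bidirectional vs DMSO.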

Chain of Heat shock factor protein 1 (Homo sapiens) (Q00613 whole entry, looked up, the tested form may be a part): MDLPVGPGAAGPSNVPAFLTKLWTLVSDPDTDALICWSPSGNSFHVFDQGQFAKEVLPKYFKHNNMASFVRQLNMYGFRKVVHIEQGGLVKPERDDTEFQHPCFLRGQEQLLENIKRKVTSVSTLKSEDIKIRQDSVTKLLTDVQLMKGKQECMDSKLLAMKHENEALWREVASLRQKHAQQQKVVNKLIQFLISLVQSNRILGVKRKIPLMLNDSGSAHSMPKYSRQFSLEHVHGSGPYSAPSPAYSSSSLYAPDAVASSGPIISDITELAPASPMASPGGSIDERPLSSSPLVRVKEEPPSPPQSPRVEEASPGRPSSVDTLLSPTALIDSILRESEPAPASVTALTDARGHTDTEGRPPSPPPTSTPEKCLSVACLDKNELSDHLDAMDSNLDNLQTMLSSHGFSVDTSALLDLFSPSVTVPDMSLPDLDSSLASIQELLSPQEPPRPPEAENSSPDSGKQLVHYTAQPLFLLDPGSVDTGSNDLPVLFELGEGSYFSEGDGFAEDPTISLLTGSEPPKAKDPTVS
Chain of Hepatocyte nuclear factor 6 (Homo sapiens) (Q9UBC0 whole entry, looked up): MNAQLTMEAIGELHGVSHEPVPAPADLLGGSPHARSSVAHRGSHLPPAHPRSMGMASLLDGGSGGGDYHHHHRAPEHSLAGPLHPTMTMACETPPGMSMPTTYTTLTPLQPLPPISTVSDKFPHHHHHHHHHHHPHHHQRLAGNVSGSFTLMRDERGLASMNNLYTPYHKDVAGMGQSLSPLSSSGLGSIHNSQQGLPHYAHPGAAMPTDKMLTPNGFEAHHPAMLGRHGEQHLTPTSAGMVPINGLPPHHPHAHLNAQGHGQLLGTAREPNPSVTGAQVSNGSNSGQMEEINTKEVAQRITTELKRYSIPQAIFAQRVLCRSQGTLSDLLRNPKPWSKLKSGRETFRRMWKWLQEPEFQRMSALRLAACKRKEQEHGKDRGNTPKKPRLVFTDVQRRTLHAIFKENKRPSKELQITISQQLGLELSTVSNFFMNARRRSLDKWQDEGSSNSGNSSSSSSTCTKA
Chain of Paired box protein Pax-6 (Homo sapiens) (P26367 whole entry, looked up): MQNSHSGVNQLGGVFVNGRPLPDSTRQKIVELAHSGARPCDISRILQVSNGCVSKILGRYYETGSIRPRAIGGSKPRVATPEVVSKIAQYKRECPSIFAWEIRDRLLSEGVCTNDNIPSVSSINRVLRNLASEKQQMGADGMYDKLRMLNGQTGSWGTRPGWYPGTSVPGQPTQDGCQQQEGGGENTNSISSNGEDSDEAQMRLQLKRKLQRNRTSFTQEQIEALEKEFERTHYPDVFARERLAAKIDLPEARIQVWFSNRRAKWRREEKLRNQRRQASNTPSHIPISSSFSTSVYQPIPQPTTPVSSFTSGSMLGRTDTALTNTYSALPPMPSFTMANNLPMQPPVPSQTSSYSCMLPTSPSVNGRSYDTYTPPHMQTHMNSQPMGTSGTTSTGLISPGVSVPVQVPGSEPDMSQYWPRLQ
Chain of Hepatocyte nuclear factor 3-beta (Homo sapiens) (Q9Y261 whole entry, looked up): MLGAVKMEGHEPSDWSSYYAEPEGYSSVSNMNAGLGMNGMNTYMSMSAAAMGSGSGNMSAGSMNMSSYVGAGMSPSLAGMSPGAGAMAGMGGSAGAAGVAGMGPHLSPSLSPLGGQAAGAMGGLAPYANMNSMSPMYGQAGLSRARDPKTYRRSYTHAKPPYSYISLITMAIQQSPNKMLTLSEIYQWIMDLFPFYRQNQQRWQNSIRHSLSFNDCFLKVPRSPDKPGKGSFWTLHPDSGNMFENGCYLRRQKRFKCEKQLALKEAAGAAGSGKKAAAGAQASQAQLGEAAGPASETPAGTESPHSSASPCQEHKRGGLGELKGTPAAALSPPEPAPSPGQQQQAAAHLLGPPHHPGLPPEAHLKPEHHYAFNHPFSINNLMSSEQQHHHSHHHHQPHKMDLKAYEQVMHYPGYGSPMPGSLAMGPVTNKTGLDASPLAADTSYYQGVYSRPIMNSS
Chain of Transcription factor E2F1 (Homo sapiens) (Q01094 whole entry, looked up): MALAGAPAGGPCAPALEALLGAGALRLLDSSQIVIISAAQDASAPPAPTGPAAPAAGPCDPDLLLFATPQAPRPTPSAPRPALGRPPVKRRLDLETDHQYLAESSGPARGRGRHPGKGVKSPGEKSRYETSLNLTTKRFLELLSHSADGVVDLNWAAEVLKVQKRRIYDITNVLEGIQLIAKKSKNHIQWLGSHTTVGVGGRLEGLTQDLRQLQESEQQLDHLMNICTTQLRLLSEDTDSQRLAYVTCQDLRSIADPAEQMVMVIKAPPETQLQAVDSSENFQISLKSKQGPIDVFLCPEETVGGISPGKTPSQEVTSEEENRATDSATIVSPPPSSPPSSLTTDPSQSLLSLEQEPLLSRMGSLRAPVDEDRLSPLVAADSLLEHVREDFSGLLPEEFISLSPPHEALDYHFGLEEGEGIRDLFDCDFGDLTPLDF

Take `COC(=O)COc1ccc(Cl)cc1Cl`: the result in [1], in assay [2], in assay [3], in [4], in assay [5] and in assay [6] was inactive. Moreover, the result in [7], in assay [8], in assay [9], in assay [10], in assay [11] and in assay [12] was inactive. Further, the compound was classed as inactive in [13], in assay [14], in assay [15], in [16], in assay [17] and in assay [18]. The outcome in assay [19] was inactive.
In the case of `C[N+](C)=CCl`, the result in assay [1], in [2], in assay [3], in [4], in assay [5] and in assay [6] was inactive. The compound was classed as inactive in [7], in [8], in assay [9], in [10], in [11] and in [12]. Besides, the call in [13], in assay [14], in assay [15], in assay [16], in assay [17] and in assay [18] was inactive. Also, the compound was called inactive in [19].
In the case of `CC1CCCC1.[C-]#[O+].[C-]#[O+].[C-]#[O+].[Mn]`, the call in assay [1], in [2], in assay [3], in assay [4], in assay [5] and in assay [6] was inactive. Besides, the outcome in [7], in assay [8], in assay [9], in [10], in assay [12] and in [13] was inactive. Further, the compound was called inactive in assay [14], in [15], in assay [16], in [17], in assay [18] and in [19]. For the same compound, the AC50 in assay [11] was 35.2 µM (active).
`ClCC(Cl)Cl`: the compound was classed as inactive in [1], in assay [2], in assay [3], in [4], in [5] and in assay [6]. Also, the outcome in assay [7], in assay [8], in assay [9], in assay [10], in assay [11] and in [12] was inactive. Besides, the compound was classed as inactive in assay [13], in assay [14], in assay [15], in assay [16], in assay [17] and in assay [18]. Further, in assay [19], the outcome was inactive.
`Clc1ccc(-c2ccccc2)cc1`: the AC50 is 139 µM (active) in assay [1] and 42.7 µM (active) in assay [17]. Moreover, the call in assay [2], in assay [3], in assay [4], in assay [5], in assay [6] and in assay [7] was inactive. Also, the outcome in assay [8], in assay [9], in assay [10], in assay [11], in assay [12] and in assay [13] was inactive. Further, the call in [14], in assay [15], in assay [16], in [18] and in assay [19] was inactive.
